BRCT inh green: inhibitors of human BRCA1 BRCT-phosphoprotein interaction (green fluorophore). Potency, µM (top dose mostly 76.9 µM), without a hit: at the top dose activity change, negative = inhibition, most hits filed as inhibitors. actives 0.05% (n = 75,000). P38398. BRCA1 BRCT-phosphopeptide binding, green fluorescence polarization;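 note: potency is the fitted concentration of half-maximal effect; plate controls were peptide without protein for full effect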
Target sequence (P38398 whole entry, looked up): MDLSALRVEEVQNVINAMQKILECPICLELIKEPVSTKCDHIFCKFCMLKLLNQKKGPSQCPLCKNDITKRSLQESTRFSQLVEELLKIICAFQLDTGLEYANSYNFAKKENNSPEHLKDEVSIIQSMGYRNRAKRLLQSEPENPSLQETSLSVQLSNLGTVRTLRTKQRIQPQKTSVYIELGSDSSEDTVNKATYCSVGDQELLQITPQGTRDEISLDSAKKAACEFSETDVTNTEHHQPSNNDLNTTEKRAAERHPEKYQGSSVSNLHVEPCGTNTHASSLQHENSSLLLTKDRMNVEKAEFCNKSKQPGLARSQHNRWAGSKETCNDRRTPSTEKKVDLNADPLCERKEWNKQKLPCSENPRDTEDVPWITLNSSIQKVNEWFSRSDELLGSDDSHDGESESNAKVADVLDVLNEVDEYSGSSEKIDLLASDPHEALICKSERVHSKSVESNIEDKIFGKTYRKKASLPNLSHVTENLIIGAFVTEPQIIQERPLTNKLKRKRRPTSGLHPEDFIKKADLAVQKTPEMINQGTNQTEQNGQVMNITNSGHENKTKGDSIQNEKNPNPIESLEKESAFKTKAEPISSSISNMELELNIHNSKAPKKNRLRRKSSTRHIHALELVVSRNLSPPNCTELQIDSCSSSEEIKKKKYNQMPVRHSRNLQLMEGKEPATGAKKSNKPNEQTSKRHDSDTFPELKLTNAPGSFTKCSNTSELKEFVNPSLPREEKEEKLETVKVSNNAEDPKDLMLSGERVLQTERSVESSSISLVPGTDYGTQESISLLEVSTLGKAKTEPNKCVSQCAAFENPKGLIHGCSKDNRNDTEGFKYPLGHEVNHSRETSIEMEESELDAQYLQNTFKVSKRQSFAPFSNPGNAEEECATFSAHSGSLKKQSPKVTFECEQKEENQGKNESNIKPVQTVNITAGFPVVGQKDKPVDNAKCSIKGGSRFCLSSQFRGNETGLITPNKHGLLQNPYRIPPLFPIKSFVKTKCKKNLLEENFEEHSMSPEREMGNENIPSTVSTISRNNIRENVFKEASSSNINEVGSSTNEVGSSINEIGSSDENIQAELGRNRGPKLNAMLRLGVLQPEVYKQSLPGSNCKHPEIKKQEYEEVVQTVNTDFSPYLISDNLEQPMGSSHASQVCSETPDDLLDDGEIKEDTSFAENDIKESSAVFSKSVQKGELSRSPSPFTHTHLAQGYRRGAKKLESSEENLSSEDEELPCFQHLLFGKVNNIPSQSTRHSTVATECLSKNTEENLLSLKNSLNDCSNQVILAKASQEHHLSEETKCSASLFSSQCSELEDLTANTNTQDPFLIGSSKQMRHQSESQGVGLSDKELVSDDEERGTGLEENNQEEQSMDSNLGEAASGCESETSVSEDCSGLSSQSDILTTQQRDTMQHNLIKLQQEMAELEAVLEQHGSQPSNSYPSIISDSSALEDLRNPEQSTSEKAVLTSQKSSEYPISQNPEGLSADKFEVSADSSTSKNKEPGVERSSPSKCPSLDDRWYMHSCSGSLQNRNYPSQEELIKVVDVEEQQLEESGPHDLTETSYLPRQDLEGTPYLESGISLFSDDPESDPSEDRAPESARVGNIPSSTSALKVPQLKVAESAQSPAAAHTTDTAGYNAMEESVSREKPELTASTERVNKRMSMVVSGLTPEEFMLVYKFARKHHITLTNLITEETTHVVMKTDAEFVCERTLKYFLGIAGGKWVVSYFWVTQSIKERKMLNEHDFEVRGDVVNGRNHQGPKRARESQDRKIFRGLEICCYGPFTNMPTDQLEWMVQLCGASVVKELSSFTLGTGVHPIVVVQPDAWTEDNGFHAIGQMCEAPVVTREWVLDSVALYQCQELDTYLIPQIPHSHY
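Fluorescence polarization: His-tagged BRCT (~35 kDa BRCA1 C-terminus, 250 nM) bound to 100 nM fluorescein-labeled phosphorylated 10-aa BACH1 peptide, pH 7.3 phosphate buffer with DTT and Tween 20. Compounds incubated 12 min at room temperature; inhibition read as lowered polarization.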
BRCT inh red: BRCT-phosphoprotein interaction inhibition (red fluorophore) | P38398 | BRCT-phosphopeptide binding, red fluorescence polarization | actives 0.03% (n = 75,000) | AID 892 | Potency, µM (highest dose often 76.9 µM), inactives show at the top dose activity change, negative = inhibition, most hits filed as inhibitors; note: % is set by controls: 0 for no effect and ±100 for the full control effect
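Rhodamine-labelled pBACH1 10-mer (100 nM) bound to BRCT domain (100 nM) at pH 7.3; compounds incubated 12 min room temperature, polarization read. Free peptide defines full inhibition; unlabelled decapeptide titrated as control.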
GBA mod: modulators of human glucocerebrosidase | AID 360 | actives 1.1% (n = 48,000) | P04062 | purified enzyme, resorufin glucoside fluorescence (screen aimed at inhibitors), 20 min | Potency, µM; in the data active = potency below about 15 µM; inconclusive = mostly about 16 µM to 33 µM;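 note: potency is the fitted concentration of half-maximal effect; the screen sought inhibitors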
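Normal human glucocerebrosidase (0.2 nM final) was assayed with resorufin β-D-glucopyranoside (30 uM final) in 50mM citric acid/KH2PO4, 10mM sodium taurocholate, 0.01% tween-20, pH 5.9. Compounds were titrated; fluorescence (Ex 548, Em 600) read after 20 min at RT.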
DNA Pol III inh: blocks replication by bacterial DNA polymerase III holoenzyme; reconstituted DNA polymerase III holoenzyme replication, biochemical; actives 0.25% (n = 71,000); Potency, µM (highest dose often 57.1 µM), inactives show at the top dose activity change, negative = inhibition; note: potency is the fitted concentration of half-maximal effect; % is set by controls: 0 for no effect and ±100 for the full control effect
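Reconstituted *E. coli* holoenzyme (0.35 nM Pol III, 1 nM beta, 154 nM SSB, 2 nM primase) was preincubated with compound for 15 min at RT. Synthesis on 1.4 nM ssM13Gori ran 35 min, then was stopped with PicoGreen/EDTA and read as dsDNA fluorescence.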
Hsp90 Hop PPI: changes Hsp90-Hop TPR2A binding signal, up or down; AlphaScreen TPR2A-His6 binding biotin-Hsp90 C-terminal peptide; Potency, µM (titrated, usually from 57 µM), without a hit: at the top dose activity change, negative = inhibition; actives 0.44% (n = 71,000); AID 595; active = well fitted curve in either direction with a large enough effect; inconclusive = small, poorly fitted or top-dose-only effect, or another doubt; note: potency is the fitted concentration of half-maximal effect; % is set by controls: 0 for no effect and ±100 for the full control effect
TsaE inh: inhibitors of E. coli YjeE (TsaE); actives 0.05% (n = 71,000); AID 605; Potency, µM; purified YjeE enzyme, qHTS inhibition assay; P0AF67
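Fluorescence polarization of a BODIPY Texas Red–ADP probe (2 uM) bound to purified YjeE (10 uM) was read after 15 min room-temperature incubation with compounds. Loss of polarization marks inhibitors; ADP serves as titrated control.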
* = called active by the depositor; i = inactive; ? = inconclusive; . = no result given; ! = repeats disagree; [ ] = dose if it differs, or a comment. Sampled rows, rich in hits. Any-hit rate of the full collection: about 1.2%. Unless noted, calls come from the whole dose curve; as a rule, active = well fitted curve in the direction sought with a large enough effect; inconclusive = small, poorly fitted or top-dose-only effect, or another doubt; inactive = no such curve, though single readings can be large; an effect the other way counts as inactive or inconclusive.

SMILES	BRCT inh green	BRCT inh red	GBA mod	DNA Pol III inh	Hsp90 Hop PPI	TsaE inh
CN1CCN(c2ncc3nc(-c4cn(C)c5ccccc45)c(=O)n(Cc4cccs4)c3n2)CC1	0%	0%	.	1%	11%	i
N.N.O=C(O)C1(C(=O)O)CCC1.[Pt]	-2%[3.08 µM]	1%	.	7.9µM*	?	i
CN1CCN(c2ccnc(-c3ccc(N(C)C)cc3)n2)CC1	-3%	1%	.	-9%	-4%	i
Cc1ccc(NC(=O)Cn2cccc2)cc1C	2%	0%	.	0%	-7%	i
CCCn1c(=S)[nH]c2cc(C(=O)NCC3CCCO3)ccc2c1=O (stereo unspecified)	-1%	0%	.	-6%	-4%	i
Cc1ccc(-c2cc(C(F)F)nc(N3CCC(C)CC3)n2)cc1	-3%	0%	>77	-2%	25µM*	i
Nc1ccn([C@@H]2O[C@@H](CO)[C@@H](O)[C@H]2O)c(=O)n1	3%	-2%	.	2%	-10%	i
C/C(=C\COc1cc(=O)[nH]c2ccccc12)CC[C@@H](O)C(C)(C)O	.	.	.	-3%	-2%	i
Cc1ccc(Cn2nnc3c(=O)[nH]c(C4CCN(S(=O)(=O)c5ccc(C)cc5)CC4)nc32)cc1	2%	-3%	14*	-3%	-6%	i
COc1ccc(N(CC(=O)NC2CCCC2)C(=O)Cn2nnc(-c3ccc(C)cc3)n2)cc1OC	-1%	0%	9.4*	-8%	2%	i
Oc1ccc(CNc2ccc(F)cc2)c2cccnc12	-1%	0%	>77	-3%	7.9µM*	i
CCOC(=O)CCSc1nc2c(c(C(F)(F)F)c1C#N)CCC2	1%	-1%	15*	-5%	?	i
O=c1c(-c2ccc(F)cc2)nc2cnc(Oc3ccccc3)nc2n1Cc1cccs1	-1%	0%	.	-5%	-5%	i
C(=N\n1cnnc1)/c1cccc2ccccc12	-1%	-1%	14*	-5%	-3%	i
Cc1ccc2nc(C3CCN(CC(=O)Nc4ccc5c(c4)OCCO5)CC3)[nH]c2c1	0%	0%	.	2%	-2%	i
O=C1C=CC2=C3c4cc(O)c(O)cc4C[C@]3(O)COC2=C1	-1%[3.08 µM]	-10%	.	.	.	.
Cc1cccc(Nc2ccccc2C(=O)O)c1C	-1%[3.08 µM]	-2%	.	2.5µM*	-4%[26 µM]	i
COc1ccc(N(CC(=O)NC2CCCC2)C(=O)Cn2nnc(-c3ccc(C)cc3)n2)cc1	0%	-2%	?	-6%	?	i
CCOC(=O)CCCCC(=O)c1[nH]c(=O)[nH]c1CSc1nc(C)cc(C)n1	0%	-1%	.	-5%[11.4 µM]	?	i
CO	-1%	-1%	.	11%	-1%	i
O=C1c2c(O)cc(O)cc2O[C@@H](c2ccc(O)c(O)c2)[C@H]1O	-2%	1%	.	-1%	?	i
Cc1ccc(-c2nc(-c3ccccc3)no2)c(Cl)c1	-1%	0%	.	1%	25µM*	i
CC(Oc1ccccc1)C(=O)Nc1ccc(C(N)=O)cc1 (stereo unspecified)	-2%	1%	>77	0%	-4%	i
Nc1nc(Nc2cccc(F)c2)nc2ccccc12	0%	-1%	13*	-6%	1%	i
CCCNC(=O)N1N=C(c2ccc(N)cc2)c2cc3c(cc2[C@H]1C)OCO3	-3%	-3%	.	-1%	-4%	i
SMILES	BRCT inh green	BRCT inh red	GBA mod	DNA Pol III inh	Hsp90 Hop PPI	TsaE inh
CC1(Cc2cn(CCC#N)c3ccccc23)OCCO1	1%	0%	14*	-1%	-1%	i
Fc1ccc(NCc2cn3ccccc3n2)cc1	-1%	1%	>77	0%	-6%	i
CNc1ncnc2c1ncn2[C@@H]1O[C@@H](CO)[C@H](O)[C@@H]1O	-1%	-2%	.	-4%	-2%	i
CCCCn1c(=N)n(CC(O)COc2ccc(C)cc2)c2ccccc21 (stereo unspecified)	-2%	1%	11*	-5%	-6%	i
O=C(O)c1cccc2c1C(=O)N(Cc1ccncc1)C2	-1%	-1%	>77	-3%	3%	i
Cc1ccc(S(=O)(=O)Nc2ccc(C(=O)Nc3cc(C)on3)cc2)cc1	0%	0%	0.16*	0%	-3%	i
COc1ccc(Oc2ncc3nc(-c4cccs4)c(=O)n(Cc4cccc(OC)c4)c3n2)cc1	2%	-1%	.	3%	?	i
COc1ccc(N(CC(=O)NC2CCCC2)C(=O)Cn2nnc(-c3ccc(F)cc3)n2)cc1OC	-2%	1%	8.6*	-4%	0%	i
CCOC(=O)c1c(C)[nH]c(C(=O)Nc2ccc3c(c2)OCO3)c1C	-2%	0%	13*	-3%	-16%	i
COc1nc(-c2ccccc2)ccc1-c1noc(-c2ccccc2)n1	0%	-1%	>77	-2%	-1%	i
COC(=O)c1ccc(CSc2nc3c(cnn3-c3ccc(C)c(C)c3)c(=O)[nH]2)o1	-1%	1%	14*	-5%	-3%	i
Nc1ccc(N=Nc2ccccc2)c(N)c1	0%	1%	.	-4%	?	i
Clc1ccc(Cn2ncc3c(N4CCCCC4)ncnc32)cc1	3%	-1%	.	-4%	4%	i
O=C(CCc1ccc(O)cc1)c1c(O)cc(O)cc1O[C@@H]1O[C@@H](CO)[C@@H](O)[C@@H](O)[C@H]1O	.	.	.	-3%	?	i
Cc1ccc(C)c(S(=O)(=O)Nc2ccccc2C(=O)Nc2cc(C)on2)c1	-1%	0%	4.8*	5%	-1%	i
Cc1ccc(S(=O)(=O)c2c(C)nn(C(C)(C)C)c2OC(=O)c2ccc(Br)o2)cc1	-1%	-2%	13*	-4%	-2%	i
COc1cc(/C=C\C(=O)CC(=O)/C=C\c2ccc(O)c(OC)c2)ccc1O	.	.	.	70%	-5%	i
Cc1cc(C)c2c(CN3CCN(CCO)CC3)cc(=O)oc2c1	0%	0%	5.5*	-2%	-3%	i
O=C(Nc1cccnc1)c1ccc(COCC(F)(F)F)cc1	3%	1%	5.1*	-15%	?	i
COc1ccc(-c2nnn(CC(=O)N(CC(=O)NC3CCCC3)c3cccc(C)c3)n2)cc1OC	1%	0%	.	-3%	-4%	i
CCC(CC)C(=O)Nc1cccc(C(=O)N2CCOCC2)c1	-4%	2%	>77	-3%	0%	i
CCOC(=O)C1=C(C)NC(=O)NC1c1ccc(OC(C)C(=O)O)c(OC)c1 (stereo unspecified)	0%	-8%	>77	-8%	13µM*	i

Assay outcomes: PubChem, National Center for Advancing Translational Sciences (NCATS)
